D1 PAM – Potentiators of Human D1 Dopamine Receptor: qHTS; HEK293 TREx D1 cells, calcium flux, dopamine EC20 potentiation; potentiation, % at 10 µM; 0.036% of 360,000 active; in the data active = potentiation above about 30%; also: 0% is about no effect
Target sequence (P21728 whole entry, looked up): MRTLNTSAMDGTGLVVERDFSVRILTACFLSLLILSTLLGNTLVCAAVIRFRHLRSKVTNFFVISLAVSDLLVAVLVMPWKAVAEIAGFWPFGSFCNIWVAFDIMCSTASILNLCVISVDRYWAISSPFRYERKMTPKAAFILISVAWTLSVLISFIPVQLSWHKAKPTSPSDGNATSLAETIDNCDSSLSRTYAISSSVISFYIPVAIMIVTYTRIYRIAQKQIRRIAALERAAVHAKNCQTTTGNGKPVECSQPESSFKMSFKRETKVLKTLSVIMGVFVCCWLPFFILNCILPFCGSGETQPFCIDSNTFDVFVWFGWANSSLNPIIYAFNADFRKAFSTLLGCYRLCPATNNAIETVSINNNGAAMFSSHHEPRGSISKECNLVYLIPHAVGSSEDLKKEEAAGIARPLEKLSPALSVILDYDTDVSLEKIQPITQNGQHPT
D1 ag – Allosteric Agonists of the Human D1 Dopamine Receptor: qHTS; D(1A) dopamine receptor (Homo sapiens), P21728; HEK293 T-REx D1 cells, calcium flux, agonist mode; activation, % at 2 µM; 1% of 360,000 active; in the data active = activation above about 30%; also: 0% is about no effect
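Agonism was scored from calcium flux recorded over 180 s (1 read/s) after pintool compound addition, following a 10-cycle baseline. Cells were inducible force-coupled HEK293 TREx D1, plated overnight at 30 C and loaded with no-wash calcium dye.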
D3 ag – qHTS of D3 Dopamine Receptor Agonist: qHTS | D(3) dopamine receptor (Homo sapiens), P35462 | D3R DiscoveRx beta-arrestin cells, luminescence, 90 min | max activation, % | 0.58% of 410,000 active | AID 652048, 2013; in the data active = max activation above about 30%; also: 0% is about no effect
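Cells at 1500/well, incubated overnight, then treated with pinned compounds (dopamine as control) for 90 min at 37 degrees C. DiscoveRx reagent added for 30 - 60 minutes at room temperature; luminescence read.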
D3 antag – qHTS of D3 Dopamine Receptor Antagonist: qHTS; D(3) dopamine receptor (Homo sapiens), P35462; 2.5% of 360,000 active; max response, negative = inhibition, %; D3R cells, DiscoveRx beta-arrestin luminescence, antagonist mode; active compounds read low; in the data active = max response below about -50%; inconclusive = no clear call, values can overlap the other calls; also: % is scaled to controls: 0 for no effect and ±100 for the full control effect
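Cells expressing the human receptor were seeded at 1500 cells/well, incubated overnight at 37 degrees C in 5% CO2, then exposed to library compounds with dopamine controls for 90 minutes at 37 degrees C before luminescent detection.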
D1 antag – Antagonist of Human D 1 Dopamine Receptor: qHTS; HEK293 TREx D1 cells, calcium flux, dopamine EC80; active compounds read low; 3.2% of 360,000 active; AID 504652, 2011; D(1A) dopamine receptor (Homo sapiens), P21728; activity change, negative = inhibition, % at 10 µM; in the data active = activity change below about -30%; also: % is scaled to controls: 0 for no effect and ±100 for the full control effect
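Tetracycline-induced HEK293 Trex D1 cells, force-coupled to calcium, dye-loaded; compounds added and read 180 s, then EC80 dopamine added and calcium flux tracked kinetically another 180 s.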
* marks the source's active call; other numbers are inactive results; ? = inconclusive; . = no result shown; ! = not active in a repeat. The list is not random: actives were taken first. Their share in the collection is about 6%.

SMILES	D1 PAM	D1 ag	D3 ag	D3 antag	D1 antag
COc1ccccc1N1CCN(Cc2ccc(O)c3ncccc23)CC1	-8	8	-87	-105*	-1
CCOC(=O)[C@@H](CCc1ccccc1)N[C@H](C)C(=O)N1[C@H](C(=O)O)C[C@@H]2CCC[C@@H]21	-4	1	-20	-54*	-19
COC(=O)[C@@]12CCCCN1[C@H](c1ccc(-c3ccc(Cl)c(Cl)c3)c(OC)c1)[C@@H]1C(=O)N(C)C(=O)[C@@H]12	.	.	41*	-23	.
Cc1nc(-c2ccccc2)sc1C1(C)CC(c2cccc(F)c2)=NO1 (configuration not stated)	.	.	6	11	.
CC1=C(C)/C(=N\OS(=O)(=O)c2ccc(C)cc2)C=CC1=O	-3	3	-3	-104*	-16
Cc1ccc(NC(=S)NC2CC3CCC(C2)N3Cc2ccco2)cc1C (configuration not stated)	-17	8	-21	-23	-89*
O=c1c2cc3c(cc2nc2sc(Nc4ccc(F)c(Cl)c4)nn12)OCO3	3	55*	5	.	5
CSc1ccc(C2=CC(=O)C[C@H](c3ccc4c(c3)OCO4)C2)cc1	0	5	-31	-52*	-15
Fc1ccc(NC(=S)N2CCN(c3cccc(C(F)(F)F)c3)CC2)cc1	-10	10	-5	?	-38*
CC(C)(C)c1ccc(S(=O)(=O)NCCN2CCOCC2)cc1	.	.	-3	-11	.
CC1CCCC(C)N1CC(O)COC1CCC(C(C)(C)C)CC1 (configuration not stated)	-8	31*	1	-12	25
CN=c1scc(-c2ccccc2F)n1/N=C/c1ccc[nH]1	-2	1	-8	-24	7
O=C(Cn1c(=O)n2nc(-c3ccccc3)nc2c2ccccc21)Nc1ccccc1C(F)(F)F	4	-1	-1	.	9
COc1ccccc1CN(C)S(=O)(=O)c1cccs1	-6	0	-5	-2	-8
CCN1CCN(C(=O)c2ccc(CSc3ccc(C)cc3)cc2)CC1	21	183*	-30	-53*	5
Clc1cccc(OCCN2CCNCC2)c1	2	2	26	-21	-3
CCN1CCN(C(c2cccs2)C(C)NC(=O)c2cccnc2)CC1 (configuration not stated)	-5	2	-9	-12	1
COc1ccc2c(c1)c(=O)c(S(=O)(=O)c1ccccc1)cn2CC(=O)Nc1ccc(C)c(Cl)c1	-2	5	-5	.	0
CCCCn1nc2cc(C(=O)NCC34CC5CC(CC(C5)C3)C4)ccc2c1OCC	-2	4	-32	-79*	5
CNC(=O)CSc1nnc(-c2cccc(S(=O)(=O)N3CCOCC3)c2)n1-c1ccc(F)cc1	-7	1	0	3	-19
O=C(Cn1cc(S(=O)(=O)Cc2ccc(F)cc2)c2ccccc21)NCc1ccccc1Cl	1	36*	-21	.	-22
CSc1ccc(-c2nc3ncccn3c2Nc2ccc(C)c(C)c2)cc1	0	0	8	.	3
Cc1csc(CNc2ncnc3ccc(-c4ccoc4)cc23)c1	10	11	.	.	-63*!
COc1cc(/C=C/C(O)=C/C(=O)/C=C/c2ccc(O)cc2)ccc1O	-5	351*	-1	15	-21
Cc1coc2c1c(C)cc1oc(=O)c(CC(=O)NCc3ccc(Cl)cc3)c(C)c12	-1	14	5	.	-3
SMILES	D1 PAM	D1 ag	D3 ag	D3 antag	D1 antag
O=C(Cn1[nH]c(=O)c2ccccc2c1=O)OCC(=O)c1ccccc1	4	3	10	3	5
CC(C)C(=O)Nc1c(C(=O)N2CCN(c3ccccc3F)CC2)oc2ccccc12	4	-1	0	.	4
Cc1ccccc1OCC(O)Cn1c(=N)n(Cc2ccccc2)c2ccccc21 (configuration not stated)	-16	45*	6	8	-38*
CC(=O)N1N=C(c2cccc([N+](=O)[O-])c2)OC1c1ccccc1Cl (configuration not stated)	-1	3	-3	-60*	7
CCCCNc1ncnc2c1nnn2C	-1	4	-16	.	.
COc1ccc(-c2csc(/C(C#N)=C/Nc3ccc4c(c3)OCCO4)n2)cc1	1	3	-3	-2	7
Cc1cc(Br)ccc1OCCCCN1CCC(C)CC1	-6	11	-27	-76*	-10
COC(/C(=N/O)c1ccc(Cl)cc1)c1ccccc1 (configuration not stated)	-2	8	-12	-3	-38*
c1nc(NCCN2CCOCC2)c2sc3nc(N4CCOCC4)c4c(c3c2n1)CCC4	-6	1	-4	?	-1
CCOC(=O)c1cnn(-c2ccccc2)c1NC(=O)c1ccccc1	-4	2	17	12	17
FC(F)(F)c1cccc(NC(=S)N2CCN(c3cccc(C(F)(F)F)c3)CC2)c1	-6	2	-7	-21	-7
O=C(Nc1sc2c(c1C(=O)O)CCCCC2)c1ccccc1	0	3	-14	-19	-4
COc1ccc(NC(=O)c2ccco2)cc1NC(=O)COc1ccccc1	-1	3	0	7	-7
O=Cc1c(NCc2ccc(Cl)cc2)c2ccccc2[nH]c1=O	-6	4	-10	1	-37*
CCOC(=O)c1cc(C#N)c(Oc2ccc(F)cc2)nc1-c1ccccc1	-2	8	1	48	-35*
CC1CCCN(CCCNC(=O)c2cc3c(s2)-c2ccccc2OC3)C1 (configuration not stated)	-17	13	-15	?	2
O=c1c2oc3ccccc3c2n(Cc2ccccc2F)c(=O)n1Cc1ccccc1	0	3	-1	.	3
Cc1c(Cl)cccc1NC(=O)CCCn1nc([N+](=O)[O-])cc1C	2	2	4	-20	-9
Cc1cc(=O)n(CC(=O)N2CCN(c3ccccc3F)CC2)c2c1c(C)nn2C	-6	10	7	.	-30*
CC1CCCN(CCOc2ccc3ccccc3c2Br)C1 (configuration not stated)	-5	-1	-17	-96*	.
COc1ccccc1CCNCc1ccc(OC)c(OCc2ccccc2)c1	-12	62*	-62	?	-58*
COC(=O)CCNC(=O)NC(CCC(C)C)c1c(-n2cccc2)sc2c1CCN(C)C2 (configuration not stated)	-1	5	-16	.	-2
